Results on 37 compounds are retold here after PubChem BioAssay AID602373 (National Center for Advancing Translational Sciences (NCATS), 2012).

Inconclusive results are not listed. Calls of active or inactive are those of the source. Calls follow the shape of the dose curve; as a rule, active = well fitted inhibition curve with a large enough effect; inconclusive = small, poorly fitted or top-dose-only effect; inactive = no such curve, though single readings can be large or run the other way.

This assay in a line: qHTS Assay for Inhibitors of Bacillus subtilis Sfp phosphopantetheinyl transferase (PPTase): Hepg2 Assay. Conditions: HepG2 cytotoxicity counter-screen; series mostly up to 46.1 µM; activity change, negative = inhibition: at the top concentration. From the text:
The covalent attachment of a phosphopantetheinyl (4'-PP) arm to a variety of synthases and other proteins is a key posttranslational protein modification. The 4'-PP is installed on the proteins post-translationally from coenzyme A (CoA) on a conserved serine residue by action of phosphopantetheinyl transferase (PPTase) enzymes. Phosphopantetheinylation is essential for synthase activity, and removal of the PPTase gene precludes natural product synthesis in microorganisms, or in the case of fatty acid biosynthesis, renders the organism unviable. PPTase enzymes belong to a distinct structural superfamily. Within bacteria, these enzymes are grouped into two classes based upon primary structure, the AcpS-Type and Sfp-Type PPTases.
Sfp-type PPTases, corresponding to an activator of surfactin production in Bacillus subtilis, are responsible for modifying type I polyketide and nonribosomal peptide synthases of prokaryotes. Sfp-type PPTases are responsible for the activation of a variety of pathogen-associated virulence factors. Among these compounds are toxins such as mycolactone from Mycobacterium ulcerans, siderophores such as vibriobactin from Vibrio cholerae or mycobactin from Mycobacterium tuberculosis, as well as the mycolic acids which form the waxy cell wall of Mycobacteria. The biosyntheses of these natural products are considered attractive targets for drug design.
In search of small molecule Sfp-PPTase inhibitors, a fluorescence quenching assay was developed for detection of Bacillus subtilis Sfp-PPTase enzymatic activity in a miniaturized high-throughput format. The consensus ybbr acceptor peptide […] was N-terminally labeled with Black Hole Quencher-2 (BHQ-2) and used in combination with rhodamine-labeled coenzyme A as a co-substrate.
Phosphopantetheinyl transfer is a process essential to cellular viability and maintenance in all forms of life. Cell-permeable and stable compounds acting as PPTase inhibitors are anticipated to be growth inhibitory agents. This assay sought to assess the toxicity of test compounds in the HepG2 hepatocarcinoma cells; a human cell line whose use additionally determines the toxicity of test article metabolites.
NIH Chemical Genomics Center [NCGC]
NIH Molecular Libraries Probe Centers Network [MLPCN]
Assay Submitter (PI): Michale Burkart, University of California, San Diego
Test compounds' toxicity was assessed by measuring cellular ATP content using a luciferase-coupled ATP quantitation assay (CellTiter-Glo; Promega, Madison, WI). In this assay, luminescent signal is proportional to amount of ATP, and thus to the number of metabolically competent cells. Briefly, Hepg2 cell suspension (5 uL, 4 x 10^5 cells/mL) was dispensed into 1,536-well tissue-culture treated white/solid bottom assay plates (Greiner Bio-One North America, Monroe, NC) using a Flying Reagent Dispenser (Aurora Discovery, Carlsbad, CA). Cells were incubated at 37 deg C for 6 hr to allow for cell attachment, followed by addition of compounds via pin tool (Kalypsys, San Diego, CA). After compound addition, plates were incubated for 48 hr at 37 deg C. At the end of the incubation period, CellTiter-Glo reagent (5 uL) was added, plates were incubated at room temperature in the dark for 30 min, and the luminescence intensity of each well was determined using a ViewLux plate reader (PerkinElmer, Shelton, CT). The positive control was 92 uM and 41 uM of tetra-N-Octylammonium bromide, and the negative control was DMSO.
For orientation: In qHTS, concentration-response curves come from the screen itself.
As for `COc1ccnc(NC(=S)N2CCN(c3ccc(Cl)cc3Cl)CC2)c1`, the “activity change, negative = inhibition” value was -6.72% (inactive). Consider `COc1cccc(NC(=S)N2CCN(c3cccc(C(F)(F)F)c3)CC2)n1`, for which the Potency is 28.1 µM (active). Consider `Cc1cc(C)nc(NC(=S)N2CCN(c3nncs3)CC2)c1`, for which the “activity change, negative = inhibition” value was -6.67% (inactive).

Turning to `Cc1ccnc(NC(=S)N2CCCN(c3cccc(C(F)(F)F)c3)CC2)c1`, the Potency was 25 µM (active). Regarding `COc1cccc(NC(=S)N2CCN(c3cccc(C(F)(F)F)n3)CC2)n1`, the “activity change, negative = inhibition” value is -11.6% (inactive). Same read-out and setting: then `Cc1ccnc(NC(=S)NC2CCN(c3cccc(C(F)(F)F)c3)CC2)c1`, with -11.6% (inactive). In the case of `Cc1cc(C)nc(NC(=C(C#N)C#N)N2CCN(c3cccc(C(F)(F)F)c3)CC2)c1`, the Potency result was “inactive”. As for `FC(F)(F)c1cccc(N2CCN(C(=S)Nc3cc4ccccc4cn3)CC2)c1`, the “activity change, negative = inhibition” value is -4.29% (inactive). Same read-out and setting: then `Cc1cc(C)nc(NC(=S)N2CCN(c3ccc(N4CCCC4)nn3)CC2)c1`, with 2.21% (inactive). As to `COc1cccc(NC(=S)N2CCN(c3ccc(Cl)c(Cl)c3)CC2)n1`, the “activity change, negative = inhibition” value was 4.44% (inactive). Still for that read-out and setting: the same measure for `COc1ccnc(NC(=S)N2CCN(c3cccc(Cl)c3Cl)CC2)c1`: -11.5% (inactive); for `Cc1cc(C)nc(NC(=S)N2CCN(c3ccc(Cl)cc3F)CC2)c1`: 1.76% (inactive); for `COc1cccc(NC(=S)N2CCN(c3ccc(C(F)(F)F)cc3[N+](=O)[O-])CC2)n1`: -3.46% (inactive).

On to `COc1cccc(NC(=S)N2CCN(c3cccc(Cl)c3Cl)CC2)n1`, for which the “activity change, negative = inhibition” value was -0.194% (inactive). With `Cc1ccnc(NC(=S)N2CCN(c3ccc(Cl)c(Cl)c3)CC2)c1`, the Potency was 28.1 µM (active). The same measure, in the same setting: then `FC(F)(F)c1cc(N2CCN(C(=S)Nc3cc(Cl)ccn3)CC2)cc(C(F)(F)F)c1`, with 15.8 µM (active).

Turning to `COc1ccnc(NC(=S)N2CCN(c3ncc(C(F)(F)F)cc3Cl)CC2)c1`, the “activity change, negative = inhibition” value was 1.74% (inactive). Same read-out and setting: the same measure for `COc1cc(NC(=S)N2CCN(c3cccc(C(F)(F)F)c3)CC2)nc2ccccc12`: -1.11% (inactive); for `Cc1cc(C)nc(NC(=S)N2CCN(c3ccc4nncn4c3)CC2)c1`: 1.53% (inactive). As for `Cc1ccnc(N=C(N)N2CCN(c3cccc(C(F)(F)F)c3)CC2)c1`, the Potency is 28.1 µM (active). Take `Cc1ccnc(NC(=S)N2CCN(c3ccc(Br)cc3)CC2)c1`: the “activity change, negative = inhibition” value was -4.53% (inactive).

`Cc1ccnc(NC(=S)N2CCN(c3cc(C(F)(F)F)cc(C(F)(F)F)c3)CC2)c1`: the Potency was 7.91 µM (active). With `Cc1cc(C)nc(Nc2nnc(N3CCN(c4cccc(C(F)(F)F)c4)CC3)s2)c1`, the “activity change, negative = inhibition” value is -11.6% (inactive).

For the compound `Cc1cc(C)nc(NC(=S)N2CCN(c3ccc4ncccc4c3[N+](=O)[O-])CC2)c1`, the “activity change, negative = inhibition” value was 1.59% (inactive). The same measure, in the same setting: the same measure for `Cc1ccnc(N(C)C(=S)N2CCN(c3cccc(C(F)(F)F)c3)CC2)c1`: -10.8% (inactive).

`COc1cccc(NC(=S)N2CCN(c3ccccc3C(F)(F)F)CC2)n1`: the “activity change, negative = inhibition” value was -4.58% (inactive).

`Cc1cc(C)nc(NC(=S)N2CCN(c3ccsc3)CC2)c1`: the “activity change, negative = inhibition” value is -8.98% (inactive). On the same count and under the same terms, the same measure for `Cc1cc(C)nc(NC(=S)N2CCN(c3ccc4nonc4c3)CC2)c1`: 4.13% (inactive); for `FC(F)(F)c1cccc(N2CCN(C(=S)Nc3cnccn3)CC2)c1`: -0.551% (inactive). Same read-out and setting: then `Cc1cc(C)nc(NC(=S)N2CCN(c3ccc4c(c3)OCO4)CC2)c1`, with 6.85% (inactive). Same read-out and setting: then `Cc1cc(NC(=S)N2CCN(c3cccc(C(F)(F)F)c3)CC2)nc2ccccc12`, with -4.95% (inactive). For the compound `CC(Cc1ccccc1)C(=O)Nc1ccc(Cl)cc1C(=O)O` (configuration not stated), the “activity change, negative = inhibition” value is -0.724% (inactive). Same read-out and setting: then `FC(F)(F)c1cnc(N2CCN(C(=S)Nc3cc(Cl)ccn3)CC2)c(Cl)c1`, with -6.14% (inactive); and `COc1ccc(N2CCN(C(=S)Nc3cc(C)ccn3)CC2)cc1`, with -8.81% (inactive). On to `CN(C)c1ccc2nc(NC(=S)N3CCN(c4cccc(C(F)(F)F)c4)CC3)sc2c1`, for which the Potency is 8.88 µM (active). For `Cc1cc(C)nc(NC(=S)N2CCN(Cc3cccc4ccccc34)CC2)c1`, the “activity change, negative = inhibition” value is 2.15% (inactive). The same measure, in the same setting: then `Cc1cc(C)nc(NC(=S)N2CCN(c3ccc(Cl)c(Cl)c3Cl)CC2)c1`, with 6.12% (inactive).
